# Laboratory results taken from paper PMC13541613, “GHT-SELEX demonstrates unexpectedly high intrinsic sequence specificity and complex DNA binding of many human transcription factors”.
# Molecular target: ZNF721 DBD1 (Homo sapiens, UniProt Q8TF20-2 29-461)
# Assay: HT-SELEX; 20 mM HEPES pH 7, 140 mM KCl, 5 mM NaCl, 1 mM K2HPO4, 2 mM MgSO4, 100 uM EGTA, ZnSO4, 0.1% Tween20; room temperature, 1 h; high values mean tight binding
# Conditions: protein: ivt; tags: eGFP (N-terminal); dsDNA, one strand shown
# How it was run: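 A tagged transcription factor, either full-length or its DNA-binding-domain fragment, was made in HEK293 lysate or cell-free extract, immobilised on beads and incubated with a randomized 40-base DNA library for 1 h at room temperature in HEPES/KCl low-stringency buffer containing Tween20. Washed beads were heat-eluted, and the bound DNA was PCR-amplified over successive cycles and Illumina-sequenced at ~3 million 60 bp reads per sample. The binding signal is the relative k-mer count in selected reads, where a higher value means tighter binding.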
# ZNF721 DBD1, sequence (Q8TF20 17-449): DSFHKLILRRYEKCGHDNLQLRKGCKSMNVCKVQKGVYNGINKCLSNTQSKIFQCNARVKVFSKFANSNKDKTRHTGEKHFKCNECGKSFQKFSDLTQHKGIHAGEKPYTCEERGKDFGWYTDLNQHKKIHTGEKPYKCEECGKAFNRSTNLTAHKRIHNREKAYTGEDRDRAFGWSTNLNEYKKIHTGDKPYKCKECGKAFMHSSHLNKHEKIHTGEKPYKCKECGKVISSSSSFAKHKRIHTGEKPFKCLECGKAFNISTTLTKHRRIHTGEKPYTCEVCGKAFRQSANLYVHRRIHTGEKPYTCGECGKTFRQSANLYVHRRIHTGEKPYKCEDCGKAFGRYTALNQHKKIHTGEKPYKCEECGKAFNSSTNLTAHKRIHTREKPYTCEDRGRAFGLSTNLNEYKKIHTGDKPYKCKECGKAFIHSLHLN
row,Sequence,binding signal [relative 10-mer count]
1,AAAAAGCATC,0.0262
2,CAGCGTCTCC,0.00174
3,CCTCCGCCCC,0.00789
4,CCTCCCCCCG,0.00541
5,CCGCCCGCCC,0.00495
6,AAAAGCAGCC,0.00261
7,CACCTCCCCA,0.00505
8,CACACCCCAC,0.00394
9,AGTGTATCCA,0.11
10,CCACGCCCCC,0.00605
11,CCCCTCTCCC,0.00454
12,AGCATACCCT,0.0443
13,GAAGCGTACC,0.0792
14,AAAGCAGCAT,0.00202
15,ACCCACCCGC,0.00316
16,AGCATACCCA,0.0246
17,CCCCCAGCCC,0.00587
18,ACCCCCCTCC,0.00624
19,ACCACCCGCC,0.00445
20,TCCCACCCCA,0.00564

row,Sequence,binding signal [relative 10-mer count]
1,ACAGCGTTAC,0.00105
2,CCACCCCTCC,0.0108
3,CCCCCCACGC,0.00404
4,CACCCTACCC,0.00408
5,CCACCCACAC,0.00734
6,CCCCCACCGC,0.00936
7,CCACCCTACC,0.00688
8,CCCCTCCCCG,0.00527
9,CCCCCCCCCA,0.00477
10,CCTCCCGCCC,0.00656
11,CCCCCTACCC,0.0072
12,GCCCCCACCC,0.0083
13,GCATACCCTA,0.0231
14,CCCACCGTCC,0.00449
15,AGCTATACCA,0.0816
16,AAAAGCGTAC,0.0294
17,CACCACCCCG,0.00518
18,CCTCCACCCC,0.0117
19,CCCCTACCCC,0.00954
20,CACCCCTCCC,0.00826
